Source: PubChem BioAssay AID1777 (Sanford-Burnham Center for Chemical Genomics, 2009)
The campaign covered roughly 280,000 compounds. About 50 (0.02%) were called active. Many of the other results were omitted from the sample, so actives are more common in it than they were. Entries with a potency or affinity are not part of this list. Unmarked numbers belong to inactive results. No stated cut-off is given here; in the data, active means activation above about 50% (passing the limit was not always enough); inactive means the rest.

These compounds were tested against Kappa-type opioid receptor (Homo sapiens) (UniProt P41145) (assay: kappa opioid receptor activators – cell-based, luminescence, uHTS, primary screen (AID 1777)). Details: KOR beta-arrestin recruitment, at 10 µM, active compounds read high.
Kappa-type opioid receptor (Homo sapiens), sequence (P41145 whole entry, looked up): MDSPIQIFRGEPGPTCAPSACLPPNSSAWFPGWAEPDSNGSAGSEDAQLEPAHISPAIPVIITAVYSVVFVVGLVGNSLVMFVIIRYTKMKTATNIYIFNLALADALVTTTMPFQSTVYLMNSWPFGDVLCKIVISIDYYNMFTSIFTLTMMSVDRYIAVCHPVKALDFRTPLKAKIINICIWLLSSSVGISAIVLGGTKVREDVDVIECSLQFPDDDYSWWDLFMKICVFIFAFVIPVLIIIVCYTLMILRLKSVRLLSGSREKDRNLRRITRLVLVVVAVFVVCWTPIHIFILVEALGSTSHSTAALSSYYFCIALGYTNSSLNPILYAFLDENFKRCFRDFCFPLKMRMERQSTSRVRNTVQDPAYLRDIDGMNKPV
For CC1(C)Cc2c(cnn2-c2cccc(F)c2)C(NC(=O)c2csnn2)C1 (stereo not drawn), the activation was 5.1%. COc1ccc2cc(CN(CC3COCCO3)S(=O)(=O)c3c(C)cc(C)cc3C)c(=O)[nH]c2c1 (stereo not drawn) gave an activation of -0.5%. CCCn1c(C(CO)Nc2nc(-c3cccc(Br)c3)cs2)nc2ccccc21 (stereo not drawn) was tested, and the activation was 2.4%. CCC(C)(C)N=C(NC#N)Nc1cccnc1 was tested, and the activation was 87.5% (active). For Cc1ccc2c(CC(=O)NCC3COc4ccccc4O3)coc2c1 (stereo not drawn), the activation was -4.2%. N#Cc1ccc(-c2ccc(F)cc2)nc1SCC(=O)Nc1sc2c(c1C#N)CCC2 showed an activation of -1%. Clc1cccc(CSc2nnc(-c3cccnc3)n2Cc2ccco2)c1 was tested, and the activation was -4.9%. In the case of Cn1c(=O)c2c(nc(Oc3ccc4c(c3)OCO4)n2Cc2ccc(Br)cc2)n(C)c1=O, the activation is reported as 9.8%. For COc1cc(/C=N/Nc2ccc(C(F)(F)F)cn2)cc(OC)c1O, the activation was -5%. With C=CCSc1nc(C)c(CCC(C)C)c(=O)[nH]1 the activation was -2.2%. Compound CN=C1SC(CC(=O)Nc2ccccc2F)C(=O)N1/N=C/c1ccc(O)c(OC)c1 (stereo not drawn) has an activation of 14.6%. Work on CCOC(=O)c1ccccc1N/C=C1\CCCC1=O yielded an activation of 0.9%. Compound Cc1c(Cl)cccc1N1C(=O)C2ON(c3ccccc3)C(c3cccnc3)C2C1=O (stereo not drawn) has an activation of 0.9%. Nc1ccc(C2(c3ccc(N)cc3)C(=O)Nc3ccccc32)cc1 was tested, and the activation was 0.1%. For CN(c1ccccc1C(=O)Nc1ccc(CC#N)cc1)S(=O)(=O)c1ccccc1, the activation was 2.4%. COc1ccc(CN(CC2CCCO2)C(=O)CN2C(=O)C(C)Oc3ccc(C)cc32)cc1OC (stereo not drawn) was tested, and the activation was 50.9%. Work on CCn1c(=O)c(-c2cc(=O)[nH][nH]2)c(O)c2ccccc21 yielded an activation of 2.3%. CCCN(Cc1cc2ccc(C)cc2[nH]c1=O)C(=O)c1ccccn1 was tested, and the activation was 46.4%. CC[C@@H](C(=O)[C@@H](C)[C@@H](O)[C@H](C)CCc1ccc(C)c(O)c1C(=O)O)[C@H]1O[C@](CC)([C@H]2CC[C@](O)(CC)[C@H](C)O2)C[C@@H]1C was tested, and the activation was 83.4% (active). Compound CC(Nc1cccnc1)=C(C#N)C#N has an activation of -7.7%. In the case of CCOc1ccccc1NC(=O)CCn1cccc1, the activation is reported as -0.4%. Compound Cc1ccc2cc(CN(Cc3ccc4c(c3)OCO4)Cc3nnnn3Cc3ccco3)c(=O)[nH]c2c1 has an activation of 26.7%. Work on CC(C)N1CCc2c(sc(NC(=O)c3ccc4ccccc4c3)c2C(N)=O)C1 yielded an activation of -0.3%. COc1ccc(C[C@H]2CN3C(=NC[C@H]3C)N2CCNC(=O)c2ccc(C)c(Br)c2)cc1 showed an activation of 12.5%. Compound CC(=O)Nc1ccc(N/C=C/C(=O)c2ccccc2)cc1 has an activation of -0.7%. Work on CCOc1ccccc1NC(=O)CN(C)S(=O)(=O)c1ccc2[nH]c(=O)oc2c1 yielded an activation of -1.5%. With O=C(CSc1nc2ccc([N+](=O)[O-])cc2[nH]1)c1ccc2ccccc2c1 the activation was -0.1%. CCN(C(=O)COC(=O)C1CCN(S(=O)(=O)c2c(Cl)cccc2Cl)CC1)C1CCCCC1 gave an activation of -3.1%. O=c1cc(N2CCN(c3ccccc3)CC2)[nH]c(=O)n1Cc1ccc(F)cc1 was tested, and the activation was -5.2%. O=C(CN1CCN(c2ccc(F)cc2)CC1)Nc1cccnc1Cl gave an activation of 0.4%. In the case of CCC(c1nnnn1C1CCCC1)N(Cc1cccs1)Cc1cc2cc(C)ccc2[nH]c1=O (stereo not drawn), the activation is reported as 3.2%. COc1ccc(N=C2SCC(=O)N2CCc2ccc(OC)c(OC)c2)cc1 showed an activation of 23.1%. O=C(NCC1CCCO1)C1CC(=O)N(c2cccc(Cl)c2)C1 (stereo not drawn) was tested, and the activation was 5.7%. Work on OCCCCNCc1ccc(OCc2ccc(Cl)cc2Cl)cc1 yielded an activation of 3.1%. In the case of CC(=O)Nc1ccc(NC(=O)C(C)Sc2n[nH]c(=O)n2Cc2ccccc2)cc1 (stereo not drawn), the activation is reported as -2.2%. Work on O=C(Cc1ccc([N+](=O)[O-])cc1)N/N=C/c1ccccc1F yielded an activation of -4.4%. Work on Cc1cc(C)n(CCNC(=O)c2cc(COc3ccc4ncccc4c3)on2)n1 yielded an activation of 0.2%. COc1ccc(CCN2C(=O)CSC2=Nc2ccc(C)cc2C)cc1OC gave an activation of 9.8%. For CCCN(Cc1cc2cc(C)ccc2[nH]c1=O)C(=O)c1ccccn1, the activation was 9.9%. Work on O=C(c1cnccn1)N(Cc1cccs1)C1(C(=O)NC2CCCC2)CCCCC1 yielded an activation of 30.1%. Work on CCn1c(=O)c(-c2ccccc2)c(O)c2ccccc21 yielded an activation of 1.3%. For Oc1cccc(C(O)CNCc2ccc(OCc3ccc(Cl)cc3Cl)cc2)c1 (stereo not drawn), the activation was 103% (active). Cc1oc(-c2ccccc2F)nc1CS(=O)CC(=O)NC1CC1 (stereo not drawn) gave an activation of 0.9%. With CC(C)C[C@H](NC(=O)c1nc[nH]c1C(=O)N[C@@H](CCCCNC(=O)OC(C)(C)C)C(=O)OC(C)(C)C)C(=O)OC(C)(C)C the activation was 5.3%. Cc1ccc(N2C(=O)C(c3c(C)[nH]n(-c4ccccc4)c3=O)(C(F)(F)F)C3=C2CC(C)(C)CC3=O)cc1 (stereo not drawn) showed an activation of -2.8%. Cc1nc(C)c(NC(=O)OC(C)C)cc1NC(=O)OC(C)C was tested, and the activation was -4.7%. COc1ccccc1NC(=O)CSc1nnc(-c2ccccn2)n1Cc1ccco1 gave an activation of 17.1%. For O=C(CN1C(=O)COc2ccccc21)N(Cc1ccc2c(c1)OCO2)CC1CCCO1 (stereo not drawn), the activation was 72.1%. Work on C=C(C)CSc1nnc2n(Cc3ccccc3)c(=O)c3c4c(sc3n12)CCC4 yielded an activation of -1.4%. In the case of Cc1cc(Nc2ccc(Cl)cc2)n2ncnc2n1, the activation is reported as -0.8%. Compound Cc1ccc(C(=O)NCCN2C3=NC[C@H](C)N3C[C@H]2Cc2ccc(O)cc2)cc1Br has an activation of 25.2%. For Cn1c(=O)c2c(nc(Oc3ccc4c(c3)OCO4)n2Cc2ccc(Cl)cc2)n(C)c1=O, the activation was 62.7%. Work on CCC(C)(C(=O)NC1CCCCC1)N(Cc1cccs1)C(=O)c1ccc(=O)[nH]c1 (stereo not drawn) yielded an activation of -6.4%. With CCC(C)(C(=O)NC1CCCCC1)N(Cc1ccco1)C(=O)CNC(=O)c1ccccc1 (stereo not drawn) the activation was 1.6%. C(=C\c1ccccc1)/CNCC1CCCO1 (stereo not drawn) was tested, and the activation was 2%. CCOC(=O)Cn1cnc2c(nnn2-c2ccccc2)c1=O was tested, and the activation was -1%. Work on Cc1cccc(C)c1NC(=O)C1(N(C(=O)c2ccccn2)c2ccc(O)cc2)CCCCC1 yielded an activation of -0.3%. O=C(CSc1nnc(-c2ccccn2)n1Cc1ccco1)c1ccccc1 was tested, and the activation was 15.7%. O=c1[nH]cc(S(=O)(=O)NCc2ccccc2)c(=O)[nH]1 showed an activation of -1.3%. In the case of O=C(CSc1nnc(CNC(=O)c2c(F)cccc2F)o1)c1ccccc1, the activation is reported as 4.5%. Cn1c2ccccc2c(=O)c2ccc(C#CC3(N)CCCCC3)cc21 showed an activation of -3.1%. Cc1nnc(SCC(=O)N2c3ccccc3CC2C)[nH]c1=O (stereo not drawn) showed an activation of 7.1%. CCC(C)(C(=O)NC1CCCC1)N(C)C(=O)c1ccccn1 (stereo not drawn) was tested, and the activation was -0.7%. In the case of CCNS(=O)(=O)c1ccc(CCC(=O)Nc2ccccc2C(=O)OC)cc1, the activation is reported as -1.4%. Compound Cc1ccc(N2CC(C(=O)N3CCCCCC3)CC2=O)cc1 (stereo not drawn) has an activation of 1.5%. Cc1cc(C(=O)CSc2nncn2C)c(C)n1-c1ccccc1 was tested, and the activation was -2.9%. Compound NC(=O)CSc1nnc(-c2ccccn2)n1Cc1ccco1 has an activation of 2.2%. For O=C(Cc1cccs1)N(Cc1cccs1)C1(C(=O)NC2CCCC2)CCCCC1, the activation was -2.8%.
